{"source": "the supplement of paper PMC9950053", "note": "Structures can show the parent of a compound that is named as a salt."}
{"test_system": "Danio rerio larvae (5 dpf)", "test": "1-h baseline activity (% time moving, periods 1-6) minus DMSO control (percentage points); higher = more locomotor activity than DMSO larvae", "details": "10 µM; exposure time: 3 h pre-incubation + 3 h imaging", "outline": "(§1)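 Wild-type 5 dpf zebrafish larvae were exposed to compounds at 10 µM final for 3 h before and 3 h during imaging at 28.5 °C. Larvae were imaged every 6 s and tracked by Z-LaP Tracker. Detections below 0.5 probability and larvae moving under 1% of the time were excluded. Each behavioural measure is the group mean (n = 48) minus the DMSO control mean (n = 844), in percentage points.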"}
{"smiles": "Clc1ccc(COC(Cn2ccnc2)c2ccc(Cl)cc2Cl)c(Cl)c1", "note": "(stereo not drawn) [Miconazole nitrate]", "1-h baseline activity": -19.7}
{"smiles": "CCOc1cc(CC(=O)N[C@@H](CC(C)C)c2ccccc2N2CCCCC2)ccc1C(=O)O", "note": "[Repaglinide]", "1-h baseline activity": 4.99}
{"smiles": "CCCc1nc2c(C)cc(-c3nc4ccccc4n3C)cc2n1Cc1ccc(-c2ccccc2C(=O)O)cc1", "note": "[Telmisartan]", "1-h baseline activity": -7.8}
{"smiles": "CC(C)(C)NC(=O)[C@@H]1C[C@@H]2CCCC[C@@H]2CN1C[C@@H](O)[C@H](Cc1ccccc1)NC(=O)[C@H](CC(N)=O)NC(=O)c1ccc2ccccc2n1", "note": "[Saquinavir mesylate]", "1-h baseline activity": -10.4}
{"test_system": "Danio rerio larvae (5 dpf)", "test": "startle (activity period 16 minus period 15, 20-s interval sound) minus DMSO control (percentage points); higher = stronger startle response than DMSO larvae", "details": "10 µM; exposure time: 3 h pre-incubation + 3 h imaging", "outline": "as §1"}
{"smiles": "CC1CNc2c(cccc2S(=O)(=O)N[C@@H](CCCNC(=N)N)C(=O)N2CC[C@@H](C)C[C@@H]2C(=O)O)C1", "note": "(stereo partly drawn) [Argatroban]", "startle": 2.82}
{"smiles": "NC(=O)c1ncn([C@@H]2O[C@H](CO)[C@@H](O)[C@H]2O)n1", "note": "[Ribavirin]", "startle": 2.04}
{"smiles": "CCC(C)(C)C(=O)O[C@H]1C[C@@H](C)C=C2C=C[C@H](C)[C@H](CC[C@@H]3C[C@@H](O)CC(=O)O3)[C@H]21", "note": "[Simvastatin]", "startle": 3.93}
{"smiles": "CCOc1cc(CC(=O)N[C@@H](CC(C)C)c2ccccc2N2CCCCC2)ccc1C(=O)O", "note": "[Repaglinide]", "startle": -4.11}
{"smiles": "CCCc1nc2c(C)cc(-c3nc4ccccc4n3C)cc2n1Cc1ccc(-c2ccccc2C(=O)O)cc1", "note": "[Telmisartan]", "startle": 2.86}
{"smiles": "Clc1ccccc1C(c1ccccc1)(c1ccccc1)n1ccnc1", "note": "[Clotrimazole]", "startle": 4.43}
{"smiles": "Cc1c(-c2ccc(O)cc2)n(Cc2ccc(OCCN3CCCCCC3)cc2)c2ccc(O)cc12", "note": "[Bazedoxifene acetate]", "startle": -3.07}
{"smiles": "CC[C@H](C)C(=O)O[C@H]1C[C@@H](C)C=C2C=C[C@H](C)[C@H](CC[C@@H]3C[C@@H](O)CC(=O)O3)[C@H]21", "note": "[Lovastatin]", "startle": -1.2}
{"smiles": "C[C@H]1C[C@@H]2[C@H]([C@@H](O)C[C@@]3(C)[C@H]2CC[C@]3(O)C(=O)CO)[C@@]2(C)C=CC(=O)C=C12", "note": "[Methylprednisolone]", "startle": 0.408}
{"smiles": "Cn1cnc([N+](=O)[O-])c1Sc1ncnc2[nH]cnc12", "note": "[Azathioprine]", "startle": -0.818}
{"smiles": "COc1ccccc1OCCNCC(O)COc1cccc2[nH]c3ccccc3c12", "note": "(stereo not drawn) [Carvedilol]", "startle": 3.72}
{"smiles": "O=C(O)CCCc1ccccc1", "note": "[Sodium 4-Phenylbutyrate]", "startle": -5.61}
{"smiles": "Cc1cn([C@H]2C=C[C@@H](CO)O2)c(=O)[nH]c1=O", "note": "[Stavudine]", "startle": 0.235}
{"smiles": "CN/C(=N\\CCSCc1nc[nH]c1C)NC#N", "note": "[Cimetidine]", "startle": 5.75}
{"smiles": "Nc1ccn([C@@H]2O[C@H](CO)[C@@H](O)C2(F)F)c(=O)n1", "note": "[Gemcitabine hydrochloride]", "startle": 2.17}
{"smiles": "CC1=Nc2ccc(Cl)cc2S(=O)(=O)N1", "note": "[Diazoxide]", "startle": -4.34}
{"smiles": "CCCCC(=O)N(Cc1ccc(-c2ccccc2-c2nnn[nH]2)cc1)[C@H](C(=O)O)C(C)C", "note": "[Valsartan]", "startle": 0.232}
{"smiles": "COc1cccc2c1C(=O)c1c(O)c3c(c(O)c1C2=O)C[C@@](O)(C(=O)CO)C[C@@H]3O[C@H]1C[C@H](N)[C@H](O)[C@H](C)O1", "note": "[Doxorubicin hydrochloride]", "startle": 3.54}
{"test_system": "Danio rerio larvae (5 dpf)", "test": "excitability (activity period 17 minus period 16, 1-s interval sound) minus DMSO control (percentage points); higher = more acoustic excitability than DMSO larvae", "details": "10 µM; exposure time: 3 h pre-incubation + 3 h imaging", "outline": "as §1"}
{"smiles": "CCOC(=O)C1=C(C)NC(C)=C(C(=O)OC)C1c1cccc(Cl)c1Cl", "note": "(stereo not drawn) [Felodipine]", "excitability": -10.3}
{"smiles": "O=C(Nc1c(Cl)cncc1Cl)c1ccc(OC(F)F)c(OCC2CC2)c1", "note": "[Roflumilast]", "excitability": 13.4}
{"smiles": "COc1cc2nc(N3CCN(C(=O)c4ccco4)CC3)nc(N)c2cc1OC", "note": "[Prazosin hydrochloride]", "excitability": 16.4}
{"test_system": "Danio rerio larvae (5 dpf)", "test": "combined upward orientation toward moving lines (periods 7-14) minus DMSO control (percentage points); higher = more orientation with moving lines than DMSO larvae", "details": "10 µM; exposure time: 3 h pre-incubation + 3 h imaging", "outline": "as §1"}
{"smiles": "NC(=O)c1ncn([C@@H]2O[C@H](CO)[C@@H](O)[C@H]2O)n1", "note": "[Ribavirin]", "combined upward orientation toward moving lines": -1.89}
{"smiles": "Clc1ccc(COC(Cn2ccnc2)c2ccc(Cl)cc2Cl)c(Cl)c1", "note": "(stereo not drawn) [Miconazole nitrate]", "combined upward orientation toward moving lines": -3.31}
{"smiles": "CC(C)n1c(/C=C/C(O)CC(O)CC(=O)O)c(-c2ccc(F)cc2)c2ccccc21", "note": "(stereo not drawn) [Fluvastatin sodium]", "combined upward orientation toward moving lines": 1.58}
{"smiles": "O=c1[nH]c(=O)n([C@H]2C[C@H](O)[C@@H](CO)O2)cc1C(F)(F)F", "note": "[Trifluorothymidine]", "combined upward orientation toward moving lines": -3.41}
{"smiles": "O=C(Nc1c(Cl)cncc1Cl)c1ccc(OC(F)F)c(OCC2CC2)c1", "note": "[Roflumilast]", "combined upward orientation toward moving lines": -2.52}
{"smiles": "Clc1ccccc1C(c1ccccc1)(c1ccccc1)n1ccnc1", "note": "[Clotrimazole]", "combined upward orientation toward moving lines": -3.91}
{"smiles": "CC(C)C(=O)OCC(=O)[C@@]12O[C@H](C3CCCCC3)O[C@@H]1C[C@H]1[C@@H]3CCC4=CC(=O)C=C[C@]4(C)[C@H]3[C@@H](O)C[C@@]12C", "note": "[Ciclesonide]", "combined upward orientation toward moving lines": -8.95}
{"smiles": "CN1CC[C@@H](NC(=O)Nc2ccc(C#N)cc2)C[C@@H]1c1nc2ccccc2[nH]1", "combined upward orientation toward moving lines": 4.61}
{"smiles": "CCN(CC)CCNC(=O)c1c(C)[nH]c(/C=C2\\C(=O)Nc3ccc(F)cc32)c1C", "note": "[Sunitinib malate]", "combined upward orientation toward moving lines": -5.61}
{"smiles": "CC(C)(C)NC(=O)[C@@H]1C[C@@H]2CCCC[C@@H]2CN1C[C@@H](O)[C@H](Cc1ccccc1)NC(=O)[C@H](CC(N)=O)NC(=O)c1ccc2ccccc2n1", "note": "[Saquinavir mesylate]", "combined upward orientation toward moving lines": -6.24}
{"smiles": "CC(C)c1nc(N(C)S(C)(=O)=O)nc(-c2ccc(F)cc2)c1/C=C/[C@@H](O)C[C@@H](O)CC(=O)O", "note": "[Rosuvastatin calcium]", "combined upward orientation toward moving lines": 4.67}
{"smiles": "CC[C@H](C)C(=O)O[C@H]1C[C@@H](C)C=C2C=C[C@H](C)[C@H](CC[C@@H]3C[C@@H](O)CC(=O)O3)[C@H]21", "note": "[Lovastatin]", "combined upward orientation toward moving lines": -3.5}
{"smiles": "COc1c(C)c2c(c(O)c1C/C=C(\\C)CCC(=O)OCCN1CCOCC1)C(=O)OC2", "note": "[Mycophenolate mofetil]", "combined upward orientation toward moving lines": 4.45}
{"smiles": "CCOc1ccccc1OCCN[C@H](C)Cc1ccc(OC)c(S(N)(=O)=O)c1", "note": "[Tamsulosin hydrochloride]", "combined upward orientation toward moving lines": -16.3}
{"smiles": "CCOC(=O)[C@H](CCc1ccccc1)N[C@@H](C)C(=O)N1[C@H](C(=O)O)C[C@@H]2CCC[C@@H]21", "note": "[Ramipril]", "combined upward orientation toward moving lines": -5.05}
{"smiles": "Nc1ccn([C@@H]2O[C@H](CO)[C@@H](O)C2(F)F)c(=O)n1", "note": "[Gemcitabine hydrochloride]", "combined upward orientation toward moving lines": 5.82}
{"smiles": "CCCCC(=O)N(Cc1ccc(-c2ccccc2-c2nnn[nH]2)cc1)[C@H](C(=O)O)C(C)C", "note": "[Valsartan]", "combined upward orientation toward moving lines": 2.9}
{"smiles": "CN(CCOc1ccc(NS(C)(=O)=O)cc1)CCc1ccc(NS(C)(=O)=O)cc1", "note": "[Dofetilide]", "combined upward orientation toward moving lines": -4.9}
